40 sequences from the OligoGym collection can be followed below.
Further: reference of the scale not given here.

The first test addresses ATP10B. The test is described as follows: pooled miR-30 sensor sort-seq; sequence = guide strand. The settings on record: shRNA.
For the sequence TTGGTGTAGACAACAATCTCGC, the sensor-assay potency score (higher = more potent) is -0.19.

For the sequence TCGCTTAGCATTTTCTTGGTGA, the sensor-assay potency score (higher = more potent) was 0.0526.

For the sequence TAAGGTGAGTTGATTCTCCAGA, the sensor-assay potency score (higher = more potent) came out at 0.552.

In the case of TTTATCTGGAGTTACATCTTTT, the sensor-assay potency score (higher = more potent) was -0.334.

The sequence TTCTTGGTGAGAATACTCGCTG showed a sensor-assay potency score (higher = more potent) of -0.605.

Sequence TTGACTATCATACTCTTCTGGA returned a sensor-assay potency score (higher = more potent) of 0.0435.

On to TTGATGGTGACCCTCTGCCTGG, for which the sensor-assay potency score (higher = more potent) is -1.45.

As for TTTGAGATTAGAGACTTCCCAC, the sensor-assay potency score (higher = more potent) was determined as 0.383.

TAACATGGTGATTTCTCTGTGG yielded a sensor-assay potency score (higher = more potent) of 0.162.

TTTGTCTCTCCATCCAAGCTGG came in with a sensor-assay potency score (higher = more potent) of -0.607.

TTGAAGAATATCATCTGCCAGT returned a sensor-assay potency score (higher = more potent) of -0.482.

Another test concerns the target ATP13A3. The description is as above. The settings on record: shRNA.
In the case of TTCGGTTTCATTGTCTACGTGT, the sensor-assay potency score (higher = more potent) worked out at 0.717.

As to TAGACATAGATTTTGGACTTGA, the sensor-assay potency score (higher = more potent) is -0.0415.

TTAATTGCAGCTCTGACACAGG displayed a sensor-assay potency score (higher = more potent) of 0.0379.

For TATAACACTGAACAGCTGGAAA, the sensor-assay potency score (higher = more potent) was -0.978.

Take TTGACGTACAAGAAACACCTTC: the sensor-assay potency score (higher = more potent) came to 0.452.

The sequence TTGACATGATCCATTCTCCTTA came in with a sensor-assay potency score (higher = more potent) of -0.0274.

In turn, TAGATTTTGGACTTGAAACTGG had a sensor-assay potency score (higher = more potent) of -0.128.

Regarding TTCATCAGTAGTCCTCAGCAGC, the sensor-assay potency score (higher = more potent) is -0.704.

Turning to TTCTTCAGTTGCTTCTTCCAGA, the sensor-assay potency score (higher = more potent) is -0.0869.

TAAAGCTTTAGCTTCTGTGGTT showed a sensor-assay potency score (higher = more potent) of -0.122.

In a further test the target is ATP2B3. Described as above. Conditions: shRNA.
As to TATTGTACATAGACCGGCGTGC, the sensor-assay potency score (higher = more potent) worked out at 0.677.

As to TTTGTAAAGCTTGTCTTCCGGG, the sensor-assay potency score (higher = more potent) was -0.371.

TTGTCGGTGGGAGACGACCGGG: the sensor-assay potency score (higher = more potent) was -1.43.

In turn, TTTTTCAAGAGGATCTCTGAGG displayed a sensor-assay potency score (higher = more potent) of -0.749.

AAAAAAAACAACTACAACCTTG returned a sensor-assay potency score (higher = more potent) of -0.501.

TTGTAAAGCTTGTCTTCCGGGA registered a sensor-assay potency score (higher = more potent) of -0.394.

In turn, TGAAACTGCAGGAACTTGGAGA had a sensor-assay potency score (higher = more potent) of 0.195.

With TTGGCTTCTTTTGAACTCTTGG, the sensor-assay potency score (higher = more potent) was 0.325.

Turning to TTTTTTTGCATGAAGATGCTGA, the sensor-assay potency score (higher = more potent) worked out at 0.145.

In the case of TTTGCTTTTAATATCTATTGGC, the sensor-assay potency score (higher = more potent) turned out to be 0.393.

The sequence TTGCTGTTCAAGATGTTGGTGC had a sensor-assay potency score (higher = more potent) of 0.726.

In turn, TTTATGAACTGAACACAGTTGA registered a sensor-assay potency score (higher = more potent) of 0.503.

On to TTGACCAGAAAGATATTCTTGC, for which the sensor-assay potency score (higher = more potent) was found to be 0.31.

Take TTGATCAGAAACTCGGGCGTGG: the sensor-assay potency score (higher = more potent) amounted to 0.126.

With TTTTCTTGACAGAGTAAGCTAA, the sensor-assay potency score (higher = more potent) is -0.151.

TTTCTTGACAGAGTAAGCTAAG gave a sensor-assay potency score (higher = more potent) of -0.513.

As to TTAGGCAACTTTATACAGCAGC, the sensor-assay potency score (higher = more potent) was -0.477.

TTGACTGCTTCTGCTCAGGGGT yielded a sensor-assay potency score (higher = more potent) of -0.897.

AAAACAACTACAACCTTGCTAC: the sensor-assay potency score (higher = more potent) was -0.0751.
